PLK1 PBD inh = blocks phosphopeptide binding to human PLK1 polo-box domain; Plk1 PBD binding of FITC phosphopeptide, fluorescence polarization; Potency, µM, actives largely listed as inhibitors; 2.8% of 360,000 active; AID 720504; note: series mostly up to about 57 µM; nearly all actives have a fitted effect of over 65% in size
Sfp inh = blocks B. subtilis Sfp PPTase activity. Q9F4F7. Biochemical Sfp PPTase activity, qHTS. Potency, µM, most hits filed as inhibitors. 3.5% of 310,000 active;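 note: the enzyme is Sfp with the accession as filed and its product quenches rhodamine fluorescence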
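Step 1, compound plus 15 nM Sfp-PPTase, 15 min, room temperature. Step 2, add rhodamine-CoA (5 uM) and BHQ-2-YbbR (12.5 uM). Step 3, read 525/598 nm fluorescence at 0 and 30 min.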
G9a inh = blocks human histone lysine methyltransferase G9a. G9a H3K9 monomethylation, AlphaScreen, 2 h. Potency, µM (doses to about 102 µM), usual class: inhibitors. 8.8% of 350,000 active. AID 504332; note: nearly all actives have a fitted effect of over 75% in size
Target sequence (Q96KQ7 913-1193 limits assumed): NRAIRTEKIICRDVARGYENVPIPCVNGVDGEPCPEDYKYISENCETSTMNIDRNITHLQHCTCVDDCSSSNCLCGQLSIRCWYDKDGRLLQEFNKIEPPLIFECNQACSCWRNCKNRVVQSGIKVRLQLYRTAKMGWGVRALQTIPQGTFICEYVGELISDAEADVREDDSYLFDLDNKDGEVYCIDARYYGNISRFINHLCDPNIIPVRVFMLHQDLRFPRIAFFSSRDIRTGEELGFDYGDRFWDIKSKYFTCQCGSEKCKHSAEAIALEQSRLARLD
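Enzyme 20 nM + cpd, 15 min RT; add b-H3K9 pep 500 nM / SAM 20 uM; 2 h RT; anti-H3K9me1 Ab 0.5 ug/mL + SA donor / anti-rabbit acceptor beads 20 ug/mL each, 10 min; AlphaScreen read.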
Mm-Cpn inhibitor = blocks the Methanococcus maripaludis chaperonin Mm-Cpn; purified Mm-Cpn ATPase, ADP Transcreener TR-FRET; Potency, µM (titrated, usually from 76.9 µM), actives largely listed as inhibitors; 0.031% of 330,000 active; note: nearly all actives have a fitted effect of over 80% in size
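ATPase turnover read by TR-FRET ADP competition (Eu cryptate antibody/ADP-d2, 665/590 nm): 10uM ATP final, 25nM Mm-CPN final, 30 min 37degC after 10-min compound preincubation, pH 7.4 Tris/KCl/MgCl2/DTT buffer.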
VDR inh = vitamin D3 receptor (human) inhibition; P11473; VDR-SRC2-3 peptide fluorescence polarization, 2 h; Potency, µM, hits mostly inhibitors; 0.93% of 400,000 active
Target sequence (P11473 whole entry, looked up): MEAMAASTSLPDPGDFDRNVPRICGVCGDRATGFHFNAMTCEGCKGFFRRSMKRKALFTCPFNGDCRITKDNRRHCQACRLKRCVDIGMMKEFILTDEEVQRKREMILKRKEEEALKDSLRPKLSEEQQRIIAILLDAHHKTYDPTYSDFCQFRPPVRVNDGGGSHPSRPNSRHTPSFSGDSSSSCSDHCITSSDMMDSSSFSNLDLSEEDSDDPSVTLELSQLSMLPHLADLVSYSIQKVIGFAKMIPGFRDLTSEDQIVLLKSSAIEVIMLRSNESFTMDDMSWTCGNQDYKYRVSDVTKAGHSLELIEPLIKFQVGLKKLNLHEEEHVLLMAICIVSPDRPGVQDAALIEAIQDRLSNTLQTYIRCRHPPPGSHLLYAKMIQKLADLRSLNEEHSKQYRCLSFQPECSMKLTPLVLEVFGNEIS
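Reagent solutions, kept cold and dark, are dispensed first; compounds are then pinned in at 23 nl, plates briefly spun, and incubated 2 h at ambient temperature. Inhibition of VDR–SRC2-3 peptide binding is read by fluorescence polarization.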
CCT chaperon mod = changes cytosolic chaperonin activity. 0.3% of 360,000 active. purified chaperonin ATPase assay, HTRF ADP detection, 30 min. activity change, % (test concentration not listed), hits read low; in the data active = activity change below about -30%
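First, chaperonin was dispensed at 40 nM or 20 nM final depending on batch activity. Next, compounds were pinned at 76 uM and ATP added at 10 uM. After 30 min at 37 °C, ADP detection reagents ran 30 min at ambient temperature.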
Numbers stand for hits; i = inactive; ? = inconclusive; nt = no result shown; ! = not active in a repeat; [ ] = remark or other dose. Compounds with a hit are over-represented: about 10% of the library has one in this group of screens. Unless noted, calls come from the whole dose curve; as a rule, active = well fitted curve in the direction sought with a large enough effect; inconclusive = small, poorly fitted or top-dose-only effect, or another doubt; inactive = no such curve, though single readings can be large; an effect the other way counts as inactive or inconclusive.

SMILES | PLK1 PBD inh | Sfp inh | G9a inh | Mm-Cpn inhibitor | VDR inh | CCT chaperon mod
CCN(CC)C(=O)c1sc(NC(=O)c2ccncc2)c(C(=O)OC)c1C | i | 28µM | ? | i | ? | i
C=C1C=C(C(F)F)n2ncc(C(=O)Nc3ccc(C(C)CC)cc3)c2N1 (stereo not drawn) | nt | nt | nt | i | nt | nt
COc1cccc(C(=O)NCC(c2ccc(N(C)C)cc2)N2CCc3ccccc32)c1OC (stereo not drawn) | nt | nt | i[12.7 µM] | nt | i | nt
Cc1nc(-c2cccc(S(=O)(=O)N3CC(C)OC(C)C3)c2)cs1 (stereo not drawn) | i | i | i | i | i | i
NC(=O)CCC(NS(=O)(=O)c1ccc(Cl)cc1)C(=O)NCC1CCCCC1 (stereo not drawn) | 11µM | i | i | i | ? | i
COc1ccc(OC)c(CNC(=O)c2cnc3c(C)cccn3c2=O)c1 | nt | nt | i | nt | i | nt
CCOc1ccc(S(=O)(=O)NC2CCCCC2C)cc1 (stereo not drawn) | i | nt | nt | nt | i | i
COc1ccc(OCC(O)CN2CCN(c3ccc(OC)cc3)CC2)cc1 (stereo not drawn) | i | i | 31.6µM | i | i | i
Cc1nc(NC2CCCCC2)c2nc(-c3ccccc3)n(CCCN3CCOCC3)c2n1 | nt | i | nt | nt | nt | nt
Cc1ccc(C(C)C)c(OCCNCCc2ccccc2)c1 | i | i | nt | i | i | i
CC(=O)C1=C(O)C(=O)N(c2ccc(S(=O)(=O)Nc3nccs3)cc2)C1c1ccc(F)cc1 (stereo not drawn) | i | i | 56.2µM | i | i | i
O=C(CCc1ccc(O)c(O)c1)NNC(=S)Nc1ccc(Br)cc1Cl | i | i | 18µM | ? | i | i
O=C1CC(c2ccc3c(c2)OCO3)c2cc(O)ccc2O1 (stereo not drawn) | nt | 89µM | 10µM | nt | ? | nt
S=C(NCCN1CCOCC1)Nc1ccc(-c2nc3ccccc3[nH]2)cc1 | ? | i | 45µM | i | ? | i
O=C(CC12CC3CC(CC(C3)C1)C2)N1CCOCC1 | i | i | i[12.7 µM] | i | i | i
COc1ccccc1NC(=O)c1c(NCc2ccc(OC)c(OC)c2OC)sc2c1CCC2 | nt | nt | ? | nt | i | nt
CCCCCCCC/C=C\CCCCCCCC(=O)OC[C@@H](O)COP(=O)(O)O | nt | i | i | nt | i | nt
CCOC(=O)c1c(NC(=O)c2cc(-c3ccc(OC)cc3)on2)sc(C)c1C | nt | nt | 8.91µM | nt | ? | nt
O=c1c2cc(NC(=S)N3CCC(N4CCCCC4)CC3)ccc2nc2n1CCCCC2 | i | 79.4µM | i | i | i | i
O=S(=O)(c1ccccc1)N(F)S(=O)(=O)c1ccccc1 | 27µM | nt | i[2.33 µM] | i | i | i
CCN(CC)c1ccc2c(c1)CCCN2 | nt | i | 1.78µM | i | nt | nt
CCN(CCCNC(=O)c1ccc(Sc2ccc(Cl)cc2)c(NC(C)=O)c1)c1cccc(C)c1 | nt | nt | 12.6µM | nt | i | nt
CC1(C)C=C2C(=NN(c3ccccc3)C(N)=C2C#N)CO1 | ? | 44.7µM | 6.31µM | i | ? | i
CC(=O)Nc1ccc(NC(=O)c2cccc(-c3cc4ccccc4oc3=O)c2)cc1 | i | i | i | i | i | i
CCOC(=O)c1ccc(NC(=O)CCCc2nc(-c3ccccc3Cl)no2)cc1 | nt | nt | i | nt | i | nt
SMILES | PLK1 PBD inh | Sfp inh | G9a inh | Mm-Cpn inhibitor | VDR inh | CCT chaperon mod
COC(=O)c1ccc(CSc2nc3ccc(C)cc3[nH]2)o1 | i | i | 4.47µM | i | i | i
COC(=O)Cc1c[nH]c2cccc(OCC(O)CN(Cc3ccc([N+](=O)[O-])cc3)C(C)(C)C)c12 (stereo not drawn) | i | i | nt | i | i | i
COc1ccc(C)cc1NC(=O)CC(=O)Nc1ccc2nc3n(c(=O)c2c1)CCCCC3 | nt | nt | ? | nt | i | nt
O=C(NN1CCOCC1)c1cccc2ccccc12 | 30µM | i | i | i | ? | i
Cc1cc(C)n(-c2nc3c(c(=O)[nH]c(=O)n3C)n2CCc2ccccc2)n1 | 30µM | i | i[12.7 µM] | i | i | i
O=C(NCc1ccccc1OC(F)(F)F)C1CCC(=O)N(CCc2ccccn2)C1 (stereo not drawn) | i | nt | nt | nt | i | i
Cc1ccc(N=Cc2c(O)n(-c3ccc4c(c3)OCO4)c(=O)c3ccccc23)cc1 | i | i | i[12.7 µM] | i | i | i
COC(C(=O)C(O)C(C)O)C1Cc2cc3cc(OC4CC(OC5CC(O)C(O)C(C)O5)C(O)C(C)O4)c(C)c(O)c3c(O)c2C(=O)C1OC1CC(OC2CC(OC3CC(C)(O)C(O)C(C)O3)C(O)C(C)O2)C(O)C(C)O1 (stereo not drawn) | nt | i | i[12.7 µM] | nt | ? | nt
CC[C@@]1(c2ccccc2)C(=O)N(C(=O)OC)N1C(=O)OC | ? | i | 28µM | i | ? | i
CCN1c2ccccc2-c2nc(SCC(=O)NCc3ccccc3)ncc2S1(=O)=O | nt | nt | i | nt | i | nt
O=C1Nc2cc(C(=O)NCCN3CCCCCC3)ccc2S/C1=C/c1ccccc1F | i | nt | nt | nt | nt | i
O=S(=O)(c1ccccc1)N1N=C(c2cccs2)CC1c1ccc(F)cc1 (stereo not drawn) | 21µM | i | i | i | i | i
CC1CCN(c2ccccc2NC(=O)c2ccc(N3CCOCC3)c([N+](=O)[O-])c2)CC1 | i | i | i | i | i | i
Cc1ccc(C)c(CSc2nc(-c3ccccc3F)nc3c2Cc2c(CO)cnc(C)c2O3)c1 | nt | nt | i | nt | i | nt
CCCn1c2ccccc2c2cnn(CC(=O)N(C)c3ccc(F)cc3)c(=O)c21 | nt | nt | i | nt | i | nt
Cc1ccc(N2C(=O)c3sc4nnc(C)c(=O)n4c3C2=O)cc1 | i | i | i[12.7 µM] | i | i | i
CCNc1ncc2nc(-c3ccc(F)cc3)c(=O)n(-c3ccccc3)c2n1 | nt | i | i[0.501 µM] | nt | i | nt
CC(=O)Oc1ccc(N2C(=O)C3C4C=CC(C5CC45)C3C2=O)cc1[N+](=O)[O-] (stereo not drawn) | i | 56µM | ? | i | ? | i
CCOC(=O)c1c(NC(=S)N2CCN(C)CC2)sc(C)c1-c1ccccc1 | i | i | 45µM | i | i | i
COc1ccc(NC2c3ccccc3C(=O)N2Cc2ccco2)cc1OC (stereo not drawn) | i | i | ? | i | i | i
O=S(=O)(c1ccc(N2CCOCC2)c(Cl)c1)N1CCOCC1 | i | i | i | i | i | i
CCC(/C=C1\Sc2ccc(OC)cc2N1CCO)=C\c1sc2ccc(OC)cc2[n+]1CCO | ? | 22.4µM | 11.2µM | i | 79.4µM | i
Cc1cccn2c(=O)c3cc(C(N)=S)c(=N)n(CCCOC(C)C)c3nc12 | i | ? | ? | i | 25µM | i
CCSc1nc(=S)cc(C)[nH]1 | 27µM | 22µM | 10µM | i | 79µM | i
CCOC(=O)Cc1ccc(NC(=O)N2CC(CC)Oc3ccccc32)cc1 (stereo not drawn) | nt | nt | i | nt | i | nt
CCOC(=O)N1CCc2c(sc(NCc3sccc3C)c2C(=O)Nc2cc(Cl)ccc2OC)C1 | nt | nt | 3.55µM | nt | i | nt
CCOC(=O)c1c(Cc2ccccc2)c[nH]c1C | i | i | 56.2µM | i | i | i
COc1ccc(NC(=O)c2oc3ccccc3c2NC(=O)C23CC4CC(CC(C4)C2)C3)c(OC)c1 | nt | nt | i | nt | i | nt
